Values joined by “and” are separate entries in the source; they are usually repeats but may differ in a detail not shown here. Equal values may be shown once. About 83,000 compounds went through this panel and 20% of them were active in at least one assay; those are over-represented in the sample as a whole.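 A percent growth of 40 corresponds to 60% growth inhibition; 0 means no net growth; -100 means all cells died. Active threshold: below 10.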 Active and inactive are the calls of the source.
system: IGROV1 ovarian; test: NCI-60 one-dose screen, 48 h (100 = growth as untreated, 0 = no growth, -100 = all killed); settings: 10 µM unless noted

SMILES	growth
O=[N+]([O-])c1ccccc1/C=N\Nc1ccccc1	74.4% (inactive) and 59.1% (inactive)
CCN(CC)CCNc1cc(-c2cccc(OC(F)(F)F)c2)nc2ccc(N3CCCC3)cc12	-14.8% (active) and 6.93% (active) and 25.2% (inactive)
CC(=O)Nc1cc(S(=O)(=O)O)cc2cc(S(=O)(=O)O)c(N=Nc3ccccc3)c(O)c12	117% (inactive) and 101% (inactive)
CC(C)CNC(=O)c1ccccc1C(=O)NC1(C(=O)NCC(C)C)CCCC1	111% (inactive) and 102% (inactive)
COc1cc2nc(N3CCN(C(=O)C4COc5ccccc5O4)CC3)nc(N)c2cc1OC (stereo not drawn)	93.4% (inactive) and 109% (inactive) and 95.6% (inactive)
O=C(Cc1cccc2ccccc12)N/N=C/c1ccc2c(c1)CCC2	47.8% (inactive)
CC1=C(/C=C/C(C)=C/C=C/C(C)=C/C(=O)O)C(C)(C)CCC1	99.5% (inactive) and 96% (inactive) and 75.9% (inactive)
O=C(Nc1ccc(Br)cc1)c1cc(Br)ccc1O	13.6% (inactive)
Cc1cc(-c2ccc(NS(=O)(=O)c3ccccc3)c(C)c2)ccc1NS(=O)(=O)c1ccccc1	69.3% (inactive) and 117% (inactive)
O=C(CCl)c1ccc2c(c1)Nc1ccccc1S2	104% (inactive) and 93.3% (inactive)
CC1CCCc2sc3nc(NNC(=O)c4cnccn4)n(-c4ccccc4)c(=O)c3c21 (stereo not drawn)	16.9% (inactive) and 14.1% (inactive)
Cc1cc(O)c(C(C)C)cc1N	103% (inactive) and 114% (inactive)
COc1ccc2cc3[n+](cc2c1OC)CCc1cc2c(cc1-3)OCO2	84.4% (inactive) and 74.8% (inactive)
COc1c(/C(C)=N/N=c2sc(C(C)=O)nn2-c2ccc(Cl)cc2)c(Oc2ccccc2)c(OC)c2occc12	102% (inactive) and 94.5% (inactive)
OC(COc1cccc2ccccc12)CN1CCN(c2ccc(Cl)cc2)CC1 (stereo not drawn)	103% (inactive) and 84.8% (inactive)
CNc1ccc2nc3ccc(=[N+](C)C)cc-3sc2c1	3.81% (active) and -25.6% (active)
CC1=NN(c2ccccc2)C(=O)C1C(=O)c1ccccc1 (stereo not drawn)	100% (inactive)
OCCN1CCN(CCO)CC1	113% (inactive) and 90.8% (inactive) and 112% (inactive)
CC1=CCC2CC1C2(C)C (stereo not drawn)	35.4% (inactive)

SMILES	growth
COc1cc(/C=N/Nc2nc3c([nH]2)c(=O)n(C)c(=O)n3C)ccc1O	110% (inactive) and 124% (inactive)
S=C(S)N1CCCC1	58.9% (inactive) and 56.5% (inactive)
CC(=O)Oc1cc(C(=O)O)cc(OC(C)=O)c1OC(C)=O	130% (inactive) and 95.8% (inactive)
CCN(CC)C(=O)c1cccnc1	130% (inactive)
O=C(Nc1cccc(Cl)c1)c1cc2ccccc2cc1O	22.6% (inactive) and 24.2% (inactive)
Cn1c(SSc2ccc(-c3cccnc3)n2C)ccc1-c1cccnc1	103% (inactive) and 88.1% (inactive)
CN1CCN(CCC=C2c3ccccc3Sc3ccc(S(=O)(=O)N(C)C)cc32)CC1	62.1% (inactive) and 58.2% (inactive)
Oc1c(Cl)cc(Cl)cc1Sc1cc(Cl)cc(Cl)c1O	56.5% (inactive) and 33.3% (inactive) and 73.7% (inactive)
Cn1c(=O)n(-c2ccc(C(C)(C)C#N)cc2)c2c3cc(-c4cnc5ccccc5c4)ccc3ncc21	-12.3% (active) and -27.9% (active)
O=C(N/N=C/c1ccccc1)N/N=C/c1ccccc1	99.9% (inactive) and 106% (inactive)
COc1ccc(-c2cn[nH]c2-c2cc(OC)c(OC)c(OC)c2)cc1N	37.2% (inactive) and 15.6% (inactive)
C1CCCCNCCC1	140% (inactive)
COc1ccccc1C(C)=O	119% (inactive) and 109% (inactive)
NS(=O)(=O)c1cc2c(cc1Cl)NC(C(Cl)Cl)NS2(=O)=O (stereo not drawn)	101% (inactive) and 109% (inactive)
CC1(c2ccc3ccccc3c2)CCC(=O)O1 (stereo not drawn)	102% (inactive)
CC1=C(/C=C/C(C)=C/C=C/C(C)=C/C=N/NC(=S)NC(=S)N/N=C/C=C(C)/C=C/C=C(C)/C=C/C2=C(C)CCCC2(C)C)C(C)(C)CCC1	-34.8% (active) and -39.5% (active)
CCCCOc1cc(C(=O)NCCN(CC)CC)c2ccccc2n1	102% (inactive) and 111% (inactive)
COc1cc2c(c(OC)c1OC)-c1ccc(OC)c(=O)cc1[C@@H](NC(C)=O)CC2	16.5% (inactive) and 15.3% (inactive)
CN1CCN(c2ccc3nc(-c4c(N)c5c(F)cccc5[nH]c4=O)[nH]c3c2)CC1	13.9% (inactive) and 13.5% (inactive)
